SRC1 inh: inhibitors of human steroid receptor coactivator 1 (SRC1); 360,000 tested, 0.12% active; HEK293 GAL4-SRC1 luciferase reporter, luminescence; inhibition, % at 3.6 µM; Q15788;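 active = inhibition above the campaign mean plus 3 SD, with each screening campaign given its own cutoff, cut at about 60% in these data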;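 note: 0% = DMSO treated cells and 100% = gossypol at 36 µM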
NCOA2 inhibitor: inhibits human steroid receptor coactivator 2; Q15596; HEK293 GAL4-SRC2 luciferase reporter, luminescence; inhibition, % at 9 µM; 370,000 tested, 0.17% active;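 active = inhibition above the mean inhibition of all tested compounds plus 3 SD, set per campaign, cut at about 52% in these data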;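 note: 0% = DMSO treated cells and 100% = cells given Gossypol at 36 µM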
GalR3 antagonist: blocks the human galanin receptor 3; HEK293 GalR3-CNG cAMP membrane potential fluorescence; galR3 body fused to GalR1 C-terminus; O60755; inhibition, % at 3 µM; 360,000 tested, 0.44% active;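 active = inhibition above the screen-wide average plus 3 SD, cut at about 13% in these data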;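 note: forskolin and galanin both at EC90 stimulate the cells; cAMP rise reported by CNG channel membrane potential dye signal; 0% = forskolin plus galanin with DMSO and 100% = forskolin alone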
NCOA3 inh: inhibits human SRC3 coactivator | HEK293 GAL4-SRC3 luciferase reporter, luminescence | inhibition, % at 3.6 µM | 360,000 tested, 0.17% active;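 active = inhibition above a per-campaign cutoff, the mean of all compounds plus 3 SD, cut at about 60% in these data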;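 note: 0% = DMSO-treated cells and 100% = gossypol-treated cells at 36 µM; higher means less SRC3-driven luciferase light from the GAL4 reporter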
LRH-1 inv ag: inverse agonists of human LRH-1 (NR5A2) | HEK293T StAR-luciferase reporter, LRH-1 transfected, 24 h | inhibition, % at 3.6 µM | 360,000 tested, 0.13% active | AID 602396;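 active = inhibition above the mean inhibition of all tested compounds plus 3 SD, cut at about 73% in these data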;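 note: 0% = DMSO wells and 100% = reporter-only cells lacking LRH-1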
Target sequence (O00482 whole entry, looked up): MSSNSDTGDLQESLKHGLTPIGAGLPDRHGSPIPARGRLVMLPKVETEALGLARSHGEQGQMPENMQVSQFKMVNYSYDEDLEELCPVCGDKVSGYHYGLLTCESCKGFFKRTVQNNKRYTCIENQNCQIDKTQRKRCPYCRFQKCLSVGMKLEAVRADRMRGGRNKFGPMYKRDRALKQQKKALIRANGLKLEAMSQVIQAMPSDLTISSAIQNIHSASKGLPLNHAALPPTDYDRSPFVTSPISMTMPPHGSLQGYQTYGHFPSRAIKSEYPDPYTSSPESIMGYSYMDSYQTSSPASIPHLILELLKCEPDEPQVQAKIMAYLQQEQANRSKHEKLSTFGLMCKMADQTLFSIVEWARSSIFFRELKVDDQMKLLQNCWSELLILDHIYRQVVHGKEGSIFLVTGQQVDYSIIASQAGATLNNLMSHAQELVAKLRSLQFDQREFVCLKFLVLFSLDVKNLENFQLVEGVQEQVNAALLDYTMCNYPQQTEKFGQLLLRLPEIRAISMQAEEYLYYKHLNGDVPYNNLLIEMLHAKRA
COUP-TFII inh: inhibitors of human COUP-TFII (NR2F2); P24468; HEK293T NGFI-A luciferase reporter, luminescence; 370,000 tested, 0.7% active; inhibition, % at 8.6 µM; AID 686940;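 active = inhibition above a per-plate cutoff, mean inhibition of test wells between control levels plus 3 SD, cut at about 38% in these data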;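 note: cells cotransfected with COUP-TFII expression vector driving the NGFI-A reporter; 0% = median of COUP-TF2 test wells and 100% = reporter-only cells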
GalR3 antag conf: GalR3 (human) antagonism, confirmation. shares compounds with GalR3 antagonist. HEK293 GalR3 CNG cAMP biosensor, membrane potential fluorescence; galR3 fused to GalR1 carboxy tail; challenged with forskolin and galanin at EC90. inhibition, % at 3 µM. 1,600 tested, 59% active;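 active = inhibition above the primary screen's cutoff, the mean inhibition of all screened compounds plus 3 SD, cut at about 13% in these data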;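 note: 0% = forskolin plus galanin and 100% = forskolin alone with DMSO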
HEK-CNG parental: parental cell agonism counter-screen for GalR3 antagonists; HEK293-CNG parental cells, cAMP membrane potential fluorescence; normalised: DMSO wells 0%, forskolin wells 100%; 1,600 tested, 10% active; activation, % at 3 µM; shares compounds with GalR3 antagonist; AID 652268; in the data active = activation above about 1.3%
* hit, by the source's call; x = not tested or not shown. This is a sample that favours compounds with a hit; in the whole collection about 1.1% have one here.

SMILES	SRC1 inh	NCOA2 inhibitor	GalR3 antagonist	NCOA3 inh	LRH-1 inv ag	COUP-TFII inh	GalR3 antag conf	HEK-CNG parental
Cc1ccc(C2NC(=O)c3ccccc3N2)c(C)c1 (stereo not drawn)	-2	-1	7	1	16	9	x	x
Fc1ccc(/C=N/NC(=S)Nc2cccnc2)cc1F	-24	-45	-6	-7	-24	-40	x	x
COc1ccc(N2CCN(Cc3nc4c(c(=O)[nH]c(=O)n4C)n3CC(C)=O)CC2)cc1	-3	-27	13*	-5	-25	-5	1	0
COc1cccc(OCC(=O)Nc2ccncc2)c1	12	-3	-11	1	1	31	x	x
CCN(C1CCS(=O)(=O)C1)S(=O)(=O)c1ccc(Cl)s1 (stereo not drawn)	3	-28	-3	0	6	-13	x	x
CCCc1cc(=O)oc2c3c(cc(OCC(=O)NCc4ccncc4)c12)OC(C)(C)CC3	7	10	15*	17	24	16	7	0
O=C(COC(=O)c1cnccn1)c1ccc(Cl)c([N+](=O)[O-])c1	4	3	0	13	3	0	x	x
COc1ccccc1NS(=O)(=O)c1ccc(N/N=C(\C)C(C)C)c([N+](=O)[O-])c1	x	9	33*	x	x	-5	13*	-2
COCCCNC(=S)N1CCN(c2nc(-c3ccc(F)cc3)cs2)CC1	-29	10	-10	17	-2	12	x	x
CC1=CC(C)(C)n2c(O)c(N=NC(N)=S)c3c(C)ccc1c32	1	8	14*	-4	11	-21	8	-2
CCOC(=O)C1=C(C)NC2=C(C(=O)CCC2)C1c1cn(Cc2ccc(Cl)cc2Cl)nc1-c1ccccc1 (stereo not drawn)	-7	-2	16*	16	0	-11	13*	6.2*
COc1ccc(/C=C2\OC(=O)c3c(OC)cccc32)cc1OC	-94	-41	62*	-55	-112	-148	20*	0
COc1cccc(CNC(=O)[C@H]2CCCN2)c1	x	-30	-4	x	x	-7	x	x
COc1cc(OC)cc(C(=O)NNC(=O)c2cc3c(s2)CCCC3)c1	-11	-38	-1	0	1	-7	x	x
COc1cc(/C=N/NC(N)=S)ccc1OCC(=O)Nc1ccc(C)c(C)c1	-18	2	5	-3	36	8	x	x
COc1ccc(C2Nc3ccc4ccccc4c3-c3c2c(=O)oc2ccccc32)cc1 (stereo not drawn)	12	-6	-6	9	3	-5	x	x
Cc1cc(Br)ccc1OCC(=O)NNC(=O)c1ccc(NC(=O)C2CC2)cc1	14	-17	50*	-3	-10	-12	36*	0
CCN(CC)c1ccc(Nc2cc3n(c(=O)n2)CCc2cc(OC)c(OC)cc2-3)cc1	-59	-31	47*	-55	0	-12	64*	0
O=C(CN1CCN(Cc2ccccc2Cl)CC1)N/N=C/C=C\c1ccccc1[N+](=O)[O-]	1	x	x	17	9	x	x	x
O=C(OCc1cc(=O)oc2cc(O)ccc12)c1cc(S(=O)(=O)N2CCOCC2)ccc1F	-20	-12	34*	0	-27	-58	55*	1
Cc1cccc(-c2nnc(N)s2)c1	-3	-18	13*	4	10	-13	2	0
CC(=O)Nc1ccc(NS(=O)(=O)c2ccc(-c3cnc(C4CC4)o3)cc2)cc1	-36	15	0	9	28	5	x	x
O=[N+]([O-])c1ccc(-c2ccc(S(=O)(=O)NCCN3CCCC3)cc2)cc1	13	40	41*	-12	4	18	10	0
C/C(=N\OCc1nc2ccccc2c(=O)n1/N=C/c1cc(C)cc([N+](=O)[O-])c1O)c1ccccc1	-19	5	67*	-7	-3	-29	70*	-1
O=C(O)COc1ccc(/C=C/c2ccc3cccc([N+](=O)[O-])c3n2)cc1	-2	8	16*	12	-23	-4	21*	0
SMILES	SRC1 inh	NCOA2 inhibitor	GalR3 antagonist	NCOA3 inh	LRH-1 inv ag	COUP-TFII inh	GalR3 antag conf	HEK-CNG parental
Cc1nnc(NC(=O)C(C)Sc2nnc(CCNC(=O)c3ccccc3F)n2C)s1 (stereo not drawn)	-15	-21	13*	8	-14	-7	5	0
COc1cccc(-c2nc(-c3ccccn3)no2)c1	x	58*	1	x	x	34	x	x
Fc1ccc(/C=N/NC(=S)Nc2cccnc2)cc1	-18	24	21*	-11	-19	-20	4	0
O=S(=O)(c1ccc(S(=O)(=O)N2CCN(C3CCCCC3)CC2)cc1)N1CCCCCC1	7	-10	-4	8	12	-2	x	x
C/C(=N\NC1=NCCN1)c1ccc(Cl)cc1	17	-6	-4	26	1	9	x	x
CC(C)c1nc(SCC(=O)N2CCCCCC2)c2c(=O)n(C)c(=O)n(C)c2n1	3	-29	-3	12	-2	-24	x	x
O=C(COC(=O)C(O)C(O)C(=O)OCC(=O)c1ccc(C(F)(F)F)cc1)c1ccc(C(F)(F)F)cc1 (stereo not drawn)	-56	10	13*	22	-19	23	10	0
Cn1c(CN2CCCC2)nc2cc(NC(=O)c3ccc(Cl)cc3)ccc21	-66	13	-5	-36	-47	16	x	x
Cc1ccc(S(=O)(=O)NC2CC(C)(C)NC(C)(C)C2)cc1C	-40	10	-6	2	-27	-12	x	x
CCC(C)N(C(=O)Cn1nnc(-c2ccc(F)cc2)n1)C1CCS(=O)(=O)C1 (stereo not drawn)	-12	-4	-2	11	1	-9	x	x
Cc1cc(Br)cn2c(Cc3ccccc3C(F)(F)F)c(-c3ccco3)nc12	x	-4	18*	x	x	12	45*	1
COc1ccc(NCc2nnc(SCC(=O)Nc3ccccc3)n2C)cc1	-4	0	x	13	1	7	-1	0
O=C(c1cccnc1Cl)N1CCOCC1	-23	-26	13*	9	-4	4	2	0
Cc1ccc(-n2nnnc2-c2cnc3cc4c(cc3c2C)OCO4)cc1	-6	-12	-4	0	3	-11	x	x

Screening data: PubChem BioAssay, The Scripps Research Institute Molecular Screening Center
